# In PubChem BioAssay AID1446 (The Scripps Research Institute Molecular Screening Center, 2008):
# In all, about 220,000 compounds went through this assay and about 2,400 (1.1%) were called active. What follows is part of a selection rich in actives, with near analogues and random picks from the rest. Values without a mark were called inactive.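 Rule for the calls: active = inhibition above the campaign mean plus 3 SD over all tested compounds (cut at about 24% in these data); inactive = the rest.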
# Experiment: reduced viability of JAK2V617F-dependent Ba/F3 cells, primary screen, JAK2V617F inhibitor project, cell-based, Ba/F3 EpoR-JAK2V617F, luminescence (AID 1446);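 note: cytokine-independent growth of Ba/F3 cells driven by EpoR plus mutant JAK2; 0% = DMSO-treated cells and 100% = JAK inhibitor I control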
# Conditions: ATP luminescence, at 5.6 µM, stronger effect = higher value
row,SMILES,inhibition
1,CSC(=S)N/N=C/c1c[nH]c2ccccc12,-3.06%
2,CCC(=O)Nc1ccc2c(c1)nc(CCN1CCN(C)CC1)n2C,0.28%
3,CCN(CCNC(=O)C1=C(C)C(=O)OC12CCC(C)CC2)c1ccccc1 (configuration not stated),-2%
4,CC(NC(=O)c1cccc2ccccc12)c1ccc2c(c1)CCCC2 (configuration not stated),64.5% (active)
5,COc1ccc(OC(C)C(=O)NCCc2nc3ccccc3[nH]2)cc1 (configuration not stated),-2.24%
6,C=CC[n+]1c(-c2ccc(C)cc2)csc1NNC(=O)Nc1ccccc1,37.6% (active)
7,CC(C)(C)OC(=O)NCCCCCC(=O)N/N=C/c1coc2ccccc2c1=O,0.8%
8,CCOC(=O)c1cnc(Nc2nc3ccccc3o2)nc1CSC(=S)N1CCCCC1,-2.9%
9,Cc1ccc(S(=O)(=O)NCCC(c2ccccc2)c2ccccc2)cc1C(=O)O,0.73%
10,Fc1ccc(COc2ccc(-c3nnco3)cc2)cc1,-2.6%
11,CCCCCCn1c(CN2CCCCC2)nc2c1c(=O)n(C)c(=O)n2C,-2.26%
12,O=C(CCl)N(Cc1cccc([N+](=O)[O-])c1)c1cccc(Cl)c1,84.1% (active)
13,COC(=O)COc1cccc2c(=O)n(CC(=O)NCc3ccccc3)ccc12,58.8% (active)
14,CC(C)NC(=S)N1CCN(S(C)(=O)=O)CC1,-5.62%
15,Cc1cc(C)n(-c2cc(Oc3ccccc3)ncn2)n1,0.29%
16,CC(=O)Nc1ccc(S(=O)(=O)Oc2ccc(/C=N/N=C3/NC(=O)C(CC(=O)O)S3)cc2)cc1 (configuration not stated),1.79%
17,COc1cc(/C=C2/C(=O)ON=C2C)ccc1OCc1ccccc1F,-2.39%
18,C/C(=N\NC(=O)C(N)=O)c1ccc2c(c1)OCCO2,1.44%
19,COc1cc(OC)c(C(=O)NC2CC(C)(C)NC(C)(C)C2)cc1OC,-0.48%
20,CCOC(=O)C1CCN(C(=O)/C=C/c2cc(OC)c(OC)c(OC)c2)CC1,-2.65%
21,CN(Cc1ccccc1)Cc1ccccc1F,3.28%
22,CCCc1nc2ccccc2c(=O)n1/N=C/c1ccc(O)c(O)c1,26.5% (active)
23,CC(C)CN1CCNC(=O)C1CC(=O)N(C)CC1CCOCC1 (configuration not stated),-1.14%
24,CCOC(=O)C1=C(c2ccc(OC)cc2)C(=O)c2ccccc2C1=O,46.9% (active)
25,COc1ccc(C2C(C(C)=O)=C(O)C(=O)N2CCc2c[nH]c3ccccc23)cc1 (configuration not stated),-3.16%

row,SMILES,inhibition
1,Cc1nc(/N=C(\N)NC(=O)NC2CCCCC2)nc2ccccc12,2.92%
2,COc1ccccc1NC1=NC2(CCCC2)N=C(N)N1,1.28%
3,CNCC(O)CN1CCN(c2ccccc2OC)CC1 (configuration not stated),-2.42%
4,CN1/C(=C\C(=O)c2cccnc2Cl)C(C)(C)c2ccccc21,2.48%
5,CC(=O)NCCc1nc2cc(NC(=O)c3ccccc3)ccc2n1C,3.36%
6,Cn1nc(C(F)(F)F)cc1-c1ccc(/C=C(\C#N)C(=O)c2cccc(C(F)(F)F)c2)s1,-2.61%
7,COc1ccc(S(=O)(=O)NC(C)C)cc1C(=O)NC1CCCCC1,-1.5%
8,C[n+]1ccc(/C=C/c2c[nH]c3ccccc23)cc1,88.5% (active)
9,c1ccc(-c2ccc3c(c2)NC(C2Nc4cc(-c5ccccc5)ccc4O2)O3)cc1 (configuration not stated),-3.19%
10,O=c1oc2ccccc2cc1-c1csc(Nc2ccc(O)cc2)n1,70.4% (active)
11,COc1ccc(CCNS(=O)(=O)c2ccc(C(=O)NCc3ccco3)cc2)cc1OC,-0.49%
12,Cc1ccc(NC(=S)N(CCN2CCCCC2)Cc2ccco2)cc1C,-2.95%
13,O=C(N/N=C/c1c[nH]c2ccccc12)c1cc2ccccc2o1,0.06%
14,Clc1ccc(C[n+]2cc(-c3ccc(Cl)cc3)n3c2CCC3)cc1,50.1% (active)
15,CCOc1cccc(-c2nnc3sc(COc4ccc(OC)cc4)nn23)c1,-2.87%
16,Cn1c(CCN2CCCCCC2)nc2cc(NC(=O)Nc3ccccc3)ccc21,77.4% (active)
17,CN(C)CCCNC(=O)/C=C/c1ccc(OCc2c(F)cccc2Cl)cc1,0.9%
18,Fc1ccc2[nH]c3c(N4CCSCC4)ncnc3c2c1,-5.13%
19,COC(=O)Cn1c(O)c(N=NC(=O)OC)c2ccccc21,-2.09%
20,CCN(CC)c1ccc(NC(=O)c2ccc(Cl)nc2)cc1,81.4% (active)
21,CCCNc1c(N)c(=O)c1=O,1.36%
22,COc1ccc(C(=O)C[n+]2ccc(C)cc2)cc1,-3%
23,O=C(O)/C=C/c1ccc2c(c1)OCCO2,0.26%
24,CCOC(=O)N1CCN(S(=O)(=O)c2ccc(C(=O)Nc3ccc(F)cc3F)cc2)CC1,54.4% (active)
25,CCOP(=O)(OCC)C(Nc1cccc(C)c1)c1ccc(F)cc1 (configuration not stated),-3.26%

row,SMILES,inhibition
1,CCN(CC)S(=O)(=O)c1ccc(N(C)Cc2cccc(OC)c2OC)nc1,1.34%
2,COc1ccccc1N=Cc1c(O)c2ccccc2oc1=O,5.52%
3,O=C(NC(Nc1nc2ccc([N+](=O)[O-])cc2s1)(C(F)(F)F)C(F)(F)F)c1ccccc1,70.1% (active)
4,CN(C)c1cc[n+](Cc2ccccc2)cc1,87.3% (active)
5,N#Cc1ccc(OCc2nnc(-c3ccc([N+](=O)[O-])cc3)o2)cc1,1.03%
6,NS(=O)(=O)c1ccc(NC(=O)COC(=O)c2ccc(Cl)nc2)cc1,0.7%
7,Cc1ccc2sc(NNC(=O)c3ccc4c(c3)OCCO4)nc2c1C,-3.73%
8,CC1CCCCN1S(=O)(=O)c1ccc(S(=O)(=O)N(CC(=O)Nc2ccccc2)Cc2cccs2)cc1 (configuration not stated),-2.37%
9,COc1ccc(NC(=S)NCCNC(C)=O)cc1,-1.93%
10,CCn1c(CSCc2c(Cl)cccc2Cl)n[nH]c1=S,-2.13%
11,COc1cc(C=O)ccc1Oc1nnnn1-c1ccccc1,1.87%
12,CN(Cc1ccccc1)C(=O)CCc1ccccc1,-4.97%
13,CCc1cccc(NC(=O)CCNS(=O)(=O)c2cccc3nonc23)c1,-3.57%
14,O=C(NC(=O)c1ccccc1N1CCCCC1)Nc1ccc(Br)cc1,0.79%
15,Cn1c(-c2ccccc2)c[n+]2c1CCCCC2,-3.91%
16,C/C(=N\NC(=O)COc1c(C)cccc1C)c1cccs1,1.35%
17,COc1ccc(C2=NOC(C(=O)NCc3ccco3)C2)cc1OC (configuration not stated),56.5% (active)
18,COc1cc2c(cc1OC)CN(C(=O)c1ccc(S(=O)(=O)N3CCCCCC3)cc1)CC2,4.67%
19,CC(C)[C@@H]1NC(=O)c2cc([N+](=O)[O-])cc(I)c2NCCC[C@@H](C(=O)NC(CC(=O)O)C(N)=O)NC(=O)[C@H](CO)NC1=O (some centres not stated),1.14%
20,CC(C)C(=O)Nc1oc(-c2ccccc2)cc1C#N,0.17%
21,CC(C)c1nc2ccc(C(=O)O)cc2[nH]1,-2.92%
22,CC(=O)c1ccc(Oc2cc(C)nc(-n3nc(C)cc3C)n2)cc1,64.7% (active)
23,Cc1cc(C)n(CC(O)CN(c2ccccc2)S(=O)(=O)c2ccc3ccccc3c2)n1 (configuration not stated),0.98%
24,COCCn1c(SCC(=O)c2[nH]c(C)c(C(C)=O)c2C)nc2ccccc2c1=O,1.81%
25,COc1ccc(-c2csc(Cc3nc(O)cs3)n2)cc1,-2.27%

row,SMILES,inhibition
1,COc1cccc(OC)c1C(=O)Nc1ccc(N2CCCCC2)cc1,-0.78%
2,COc1ccc(Cn2c(=O)cc(C)[nH]c2=S)cc1,2.03%
3,C=CCc1cccc2cc(C(=O)Nc3ccc(NC(C)=O)cc3)c(=O)oc12,-0.67%
4,COc1ccc(/C=N/OCC(=O)N(Cc2ccccc2)c2ccccc2C(=O)O)cc1,-2.1%
5,C/C(=N\NC(N)=S)c1cccnc1,-4.73%
6,COc1ccc(OCCC(=O)c2ccc(OC)cc2)cc1,-0.79%
7,CC1C(=O)NC(=O)C1c1ccccc1 (configuration not stated),-4.47%
8,CSCCC(NS(=O)(=O)c1ccc2c(c1)oc(=O)n2C)C(=O)NCc1ccccc1 (configuration not stated),-3.72%
9,Cc1ccc(Nc2c3c(nc4ccccc24)CCC3)cc1,4.72%
10,O=C(Nc1cccc([N+](=O)[O-])c1)Nc1ccc(Cl)cn1,-2.62%
11,Cc1onc(C(=O)NN)c1-c1csc(COc2ccccc2)n1,3.97%
12,c1ccc2c(c1)CSc1sccc1C2=C1CCNCC1,45.9% (active)
13,CCCC1=Nc2cc(C(=O)NCc3ccco3)ccc2Sc2ccccc21,81.1% (active)
14,COc1ccc(C(=O)CSc2nnc(NC(=O)C3CC(=O)N(c4cccc(OC)c4)C3)s2)cc1 (configuration not stated),0.22%
15,CCOc1ccc(-n2c(O)c(/C=N/Nc3nnc(C)c(=O)[nH]3)c3ccccc3c2=O)cc1,-1.02%
16,COc1ccccc1Nc1nc(N)nc(CSC(=S)N2CCOCC2)n1,0.7%
17,C/C(CC(=O)NC(C)(C)C)=N\NC(=O)c1ccco1,-1.54%
18,CSc1nnc(-c2ccc(C(F)(F)F)cn2)o1,-4.69%
19,Cc1ccc2c(c1)C1CN(C)CCC1N2S(=O)(=O)c1ccc(Oc2ccc([N+](=O)[O-])cc2)cc1 (configuration not stated),-5.1%
20,Cc1cccc(NC(=O)c2ccc([N+](=O)[O-])o2)c1,38.7% (active)
21,Cc1ccc(N(C(=O)c2ccc(S(=O)(=O)N(C)C)cc2)C2C=CS(=O)(=O)C2)cc1 (configuration not stated),-0.1%
22,CC(C)CCN1CCN(C/C=C/c2ccco2)CC1CCO (configuration not stated),-3.77%
